The values that follow are results of earlier work, collected in PubChem BioAssay AID977611.

Out of some 3,900 compounds screened, about 3,900 (100%) were called active. The limit is not given here; nearly all actives have Kd up to about 4200 µM. The set was probably picked from earlier hits. This is one part of the list. *1 amine or outer side, *2 acyl side, *3 side chain or, on linkers, in order; H or OH if unused. Where a SMILES comes first, the peptide text is derived from it. Non-standard residues stand in square brackets, D forms with d. Square brackets hold non-standard residues; d marks the D form. Residues, ends and D or L forms follow the SMILES beside them. Peptide text beside a SMILES is read from it. [ ]: non-standard residue; d: D form. Thr(P(OH)3+) = C[C@@H](O[P+](O)(O)O)[C@H](N)C(=O)O; X1 = C[C@H](O[P+](O)(O)O)[C@H](N[*:1])C(=O)[*:2]; Lys(Me3) = C[N+](C)(C)CCCC[C@H](N)C(=O)O; Orn(CH(NH2)2) = NC(N)NCCC[C@H](N)C(=O)O; Lys(Me2) = CN(C)CCCC[C@H](N)C(=O)O

The nature of the data set: PubChem AID 977611. The following applies: PDB protein-ligand complexes, literature Kd.

For the compound `CC(C)[C@H](NC(=O)[C@H](CO)NC(=O)[C@@H](NC(=O)[C@@H](N)CCCCN)C(C)C)C(=O)N[C@H](C(=O)N[C@@H](CCCNC(N)N)C(=O)N[C@H](C(=O)N1CCC[C@H]1C(=O)N1CCC[C@H]1C(=O)N[C@@H](CCCCN)C(=O)N[C@@H](CO)C(=O)N1CCC[C@H]1C(=O)N[C@@H](CO)C(=O)O)[C@H](C)O[P+](O)(O)O)C(C)C` (H-KVSVV[Orn(CH(NH2)2)][X1]PPKSPS-OH), for the setting “protein: Pin1 WWdomain, PDB entry 1i8h”, the Kd is 29 µM (active).

Turning to `CC(=O)N1CCC[C@H]1C(=O)N1CCC[C@H]1C(=O)NCC(=O)N1CCC[C@H]1C(=O)N1CCC[C@H]1C(=O)NCC(=O)N1CCC[C@H]1C(=O)N[C@H](C(=O)NCC(=O)N1CCC[C@H]1C(=O)N[C@@H](CCCNC(N)N)C(=O)NCC(=O)N1CCC[C@H]1C(=O)N1CCC[C@H]1C(=O)NCC(=O)N1CCC[C@H]1C(=O)N1CCC[C@H]1C(=O)O)[C@@H](C)O` (Ac-PPGPPGPTGP[Orn(CH(NH2)2)]GPPGPP-OH), the Kd (protein: HSP47, PDB entry 3zha) was 1 µM (active).

Take `CNC(CSSC[C@H](NC(=O)CC[C@H](N)C(=O)O)C(=O)NCC(=O)O)C(=O)NCC(=O)O` (stereo partly specified): the Kd (protein: PUTATIVE AMINO ACID BINDING PROTEIN, PDB entry 4c0r) was 12.2 µM (active).

Turning to `N[C@@H](CCC(=O)N[C@@H](CS)C(=O)NCC(=O)O)C(=O)O`, the Kd reads like this: (protein: mitochondrial ABC transporter, Atm1, PDB entry 4myh) 23 µM (active); (protein: protein yqjG, PDB entry 4g0l) 6.5 µM (active).

As to `CC(C)C[C@H](NC(=O)[C@H](CC(C)C)NC(=O)[C@H](CCC(=O)O)NC(=O)[C@@H](N)CO)C(=O)N[C@@H](CCCCN)C(=O)N[C@@H](Cc1ccc(O)cc1)C(=O)N[C@@H](CC(C)C)C(=O)N[C@H](C(=O)N[C@H](C(=O)O)[C@@H](C)O)[C@@H](C)O` (H-SELLKYLTT-OH), where the note is “protein: the ligand binding domain (LBD) of the estrogen-related receptor ? (ERR?, NR3B1), PDB entry 1xb7”, the Kd was 0.6 µM (active).

With H-SQEKFFQELFDS-OH, under “protein: Peroxisomal Membrane Anchor Protein Pex14, PDB entry 2w85”, the Kd is 9.17 µM (active).

Take `NS(=O)(=O)c1ccc(CNc2ncnc(NCc3ccccc3)c2[N+](=O)[O-])cc1`: for the setting “protein: human carbonic anhydrase II, PDB entry 3mhm”, the Kd is 0.1 µM (active).

With `CC(C)[C@H](NC(=O)[C@H](CCCC[N+](C)(C)C)NC(=O)[C@H](CO)NC(=O)[C@H](CCCN=C(N)N)NC(=O)[C@H](C)NC(=O)[C@H](C)NC(=O)[C@@H](N)CCCN=C(N)N)C(=O)O` (tested in a mixture with another compound) (H-RAARS[Lys(Me3)]V-OH), the Kd (protein: Chromodomain-helicase-DNA-binding protein 1 CHD1, PDB entry 4nw2) was 29 µM (active).

`CC(C)[C@H](NC(=O)[C@H](CCCCN(C)C)NC(=O)[C@H](CO)NC(=O)[C@H](CCCN=C(N)N)NC(=O)[C@H](C)NC(=O)[C@@H](NC(=O)[C@@H](N)CCCN=C(N)N)[C@@H](C)O)C(=O)O` (H-RTARS[Lys(Me2)]V-OH): the Kd (protein: Chromodomain-helicase-DNA-binding protein 1 CHD1, PDB entry 4o42) was 22 µM (active).

With `CC[C@H](C)[C@H](NC(=O)[C@@H](N)CC(N)=O)C(=O)N[C@H](C(=O)N[C@@H](CCC(N)=O)C(=O)N1CCC[C@H]1C(=O)N[C@H](C(=O)N[C@@H](CCC(N)=O)C(=O)N[C@@H](CCC(N)=O)C(=O)N[C@@H](CO)C(=O)N[C@H](C(=O)O)[C@@H](C)O)[C@@H](C)O)[C@@H](C)O[P+](O)(O)O` (H-NI[Thr(P(OH)3+)]QPTQQST-OH), the Kd (protein: Rad53 FHA1 domain, PDB entry 2jqi) is 10 µM (active).

Regarding `CC[C@H](C)[C@H](NC(=O)[C@@H](N)CC(N)=O)C(=O)N[C@H](C(=O)N[C@@H](CCC(N)=O)C(=O)N1CCC[C@H]1C(=O)N[C@H](C(=O)N[C@@H](CCC(N)=O)C(=O)N[C@@H](CCC(N)=O)C(=O)N[C@@H](CO)C(=O)N[C@H](C(=O)O)[C@@H](C)O)[C@@H](C)O[P+](O)(O)O)[C@@H](C)O[P+](O)(O)O` (H-NI[Thr(P(OH)3+)]QP[Thr(P(OH)3+)]QQST-OH), for the setting “protein: the yeast Dun1 FHA domain, PDB entry 2jql”, the Kd was 0.3 µM (active).

Turning to `Cn1c[n+]([C@@H]2O[C@H](CO[P+](O)(O)O[P+](O)(O)O)[C@@H](O)[C@H]2O)c2c1C(=O)NC(N)N2` (stereo partly specified), the dissociation constant (Kd) (protein: rRNA N-glycosidase, PDB entry 4emf) is 0.0839 µM (active).

Turning to `Cn1c[n+]([C@@H]2O[C@H](CO[P+](O)(O)O[P+](O)(O)O[P+](O)(O)O)[C@@H](O)[C@H]2O)c2c1C(=O)NC(N)N2` (stereo partly specified), the Kd (protein: rRNA N-glycosidase, PDB entry 4emr) was 0.0321 µM (active).

In the case of `C[C@H]1COCCN1C[C@H]1CN(S(=O)(=O)c2cccs2)CCN1c1ccc([C@@](C)(O)C(F)(F)F)cc1`, the dissociation constant Kd (protein: Glucokinase regulatory protein, PDB entry 4ly9) is 0.007 µM (active).

In the case of `COC(=O)c1cc(Nc2ncnc3[nH]ccc23)ccc1Br`, the Kd (protein: TAU-TUBULIN KINASE 1, PDB entry 4btm) is 4.1 µM (active).

For the compound `CC[C@H](C)[C@H](NC(=O)[C@@H](N)CCCNC(N)N)C(=O)N[C@@H](CCC(N)=O)C(=O)N[C@@H](CCCNC(N)N)C(=O)N[C@@H](CC(N)=O)C(=O)N[C@@H](CCCCN)C(=O)N[C@@H](C)C(=O)N[C@@H](C)C(=O)N[C@@H](C)C(=O)N[C@@H](CC(C)C)C(=O)N[C@@H](CC(C)C)C(=O)N[C@@H](CCCNC(N)N)C(=O)N[C@@H](CC(C)C)C(=O)N[C@@H](C)C(=O)N[C@@H](C)C(=O)N[C@@H](CCCNC(N)N)C(=O)O` (H-[Orn(CH(NH2)2)]IQ[Orn(CH(NH2)2)]NKAAALL[Orn(CH(NH2)2)]LAA[Orn(CH(NH2)2)]-OH), the dissociation constant Kd (protein: RPA32(C-terminal domain of Replication protein A,172-270), PDB entry 1dpu) was 1 µM (active).

With `CC[C@H](C)[C@H](NC(=O)[C@H](CC(C)C)NC(=O)[C@H](CCCNC(N)N)NC(=O)[C@@H](N)CC(N)=O)C(=O)N[C@@H](CC(C)C)C(=O)O` (H-N[Orn(CH(NH2)2)]LIL-OH), the Kd (protein: Chaperone protein DnaK, PDB entry 4ezy) was 2.26 µM (active).

Regarding `CC[C@H](C)[C@H](NC(=O)[C@H](C)NC(=O)[C@H](CCC(=O)O)NC(=O)[C@H](CCCNC(N)N)NC(=O)[C@H](CC(C)C)NC(=O)[C@H](Cc1ccc(O)cc1)NC(=O)[C@H](CCCNC(N)N)NC(=O)[C@H](CC(=O)O)NC(=O)[C@H](CC(=O)O)NC(=O)[C@@H](N)CC(=O)O)C(=O)N[C@@H](CCC(N)=O)C(=O)N[C@@H](CCC(=O)O)C(=O)N[C@@H](Cc1ccc(O)cc1)C(=O)N[C@@H](CC(=O)O)C(=O)N[C@@H](CC(N)=O)C(=O)N[C@H](C(=O)N[C@@H](C)C(=O)N[C@@H](CCCCN)C(=O)O)[C@@H](C)CC` (H-DDD[Orn(CH(NH2)2)]YL[Orn(CH(NH2)2)]EAIQEYDNIAK-OH), the Kd (protein: N terminal domain of Harmonin, PDB entry 2kbr) is 25.4 µM (active).

For the compound `CC[C@H](C)[C@H](NC(=O)[C@H](CC(N)=O)NC(=O)[C@H](CCSC)NC(=O)[C@@H](N)CCCNC(N)N)C(=O)N[C@@H](CCC(N)=O)C(=O)N[C@@H](CCSC)C(=O)N[C@@H](CC(C)C)C(=O)N[C@@H](CC(C)C)C(=O)N[C@@H](CCC(=O)O)C(=O)N[C@@H](C)C(=O)N[C@@H](C)C(=O)N[C@@H](CC(=O)O)C(=O)N[C@@H](Cc1ccc(O)cc1)C(=O)N[C@@H](CC(C)C)C(=O)N[C@@H](CCC(=O)O)C(=O)N[C@@H](CCCNC(N)N)C(=O)O` (H-[Orn(CH(NH2)2)]MNIQMLLEAADYLE[Orn(CH(NH2)2)]-OH), the Kd is 0.029 µM (active) (protein: mammalian Sin3A PAH2 domain, PDB entry 1g1e) and 5.2 µM (active) (protein: mammalian mSin3A (mSin3A) PAH2 domain, PDB entry 1s5q).

The Kd is the free concentration of one partner at which half of the binding sites on the other are occupied at equilibrium, for simple one-to-one binding.
